Screens: PubChem, Sanford-Burnham Center for Chemical Genomics
A selection: hits, their analogues and other compounds. The true share with any hit is near 2.6%.
eIF4H inh – inhibitors of RNA binding by human eIF4H; eIF4H fluorescence polarization binding assay; AID 2012; Q15056; 0.94% of 290,000 active; inhibition, % at 35 µM;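 note: calls also rest on retests at 20 µM and on dose response follow-up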
PABP1 MLLE inh – blocks PAM2 peptide binding to the PABP1 MLLE domain; GST-MLLE / FITC-PAM2 fluorescence polarization; inhibition, % at 20 µM; 0.36% of 360,000 active; in the data active = inhibition above about 35%, passing the limit was not always enough;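 note: plate controls were DMSO wells with GST-MLLE for no effect and wells lacking GST-MLLE protein for full effect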
Target sequence (P11940 whole entry, looked up, the tested form may be a part): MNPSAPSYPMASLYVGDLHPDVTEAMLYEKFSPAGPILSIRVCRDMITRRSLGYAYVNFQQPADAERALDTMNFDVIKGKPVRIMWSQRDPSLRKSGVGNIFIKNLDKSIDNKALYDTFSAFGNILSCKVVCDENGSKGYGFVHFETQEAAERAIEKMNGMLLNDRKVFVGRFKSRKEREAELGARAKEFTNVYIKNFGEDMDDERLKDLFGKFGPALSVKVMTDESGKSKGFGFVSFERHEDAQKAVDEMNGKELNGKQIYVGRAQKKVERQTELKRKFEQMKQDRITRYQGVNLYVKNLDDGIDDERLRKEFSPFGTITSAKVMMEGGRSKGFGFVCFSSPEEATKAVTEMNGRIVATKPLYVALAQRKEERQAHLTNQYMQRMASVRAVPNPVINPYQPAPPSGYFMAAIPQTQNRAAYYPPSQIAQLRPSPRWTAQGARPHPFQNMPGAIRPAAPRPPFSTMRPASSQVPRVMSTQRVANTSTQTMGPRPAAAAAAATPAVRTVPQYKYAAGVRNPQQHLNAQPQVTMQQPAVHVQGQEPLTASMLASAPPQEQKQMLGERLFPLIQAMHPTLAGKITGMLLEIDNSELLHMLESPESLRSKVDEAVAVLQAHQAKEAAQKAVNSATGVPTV
PABP FP inh – PABP-poly(A) binding inhibition. 1% of 290,000 active. calls only at 35 µM. AID 2014. P11940. PABP-poly(A) RNA binding, fluorescence polarization;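 note: calls also rest on retests at 20 µM and on dose response follow-up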
APOBEC3G inh – inhibitors of human APOBEC3G DNA deaminase; inhibition, % at 20 µM; 0.28% of 330,000 active; AID 493012; Q9HC16; recombinant A3G, ssDNA deamination FAM/TAMRA fluorescence;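 active = inhibition of at least 40% at 20 µM, with no more than 30% in the related APOBEC3A deaminase screen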;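 note: plate controls were DMSO wells with A3G for no effect and wells lacking A3G enzyme for full effect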
PHOSPHO1 inh – PHOSPHO1 (human) inhibition; 1.1% of 290,000 active; recombinant PHOSPHO1, absorbance phosphatase assay; Q8TCT1; inhibition, % at 13.3 µM; in the data active = inhibition above about 60%
A3A deaminase – human APOBEC3A DNA deaminase inhibition; inhibition, % at 20 µM; 0.41% of 330,000 active; recombinant A3A, FAM/TAMRA ssDNA deamination fluorescence;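 active = at least 40% inhibition at 20 µM here, with at most 30% in a related deaminase screen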;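 note: plate controls were A3A with DMSO for no effect and wells lacking A3A enzyme for full effect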
Starred values were filed as active, the others as inactive; i = inactive; ? = inconclusive; . = not tested or not shown; + = active, no number. Unless noted, the rule behind the calls is not given here.

SMILES	eIF4H inh	PABP1 MLLE inh	PABP FP inh	APOBEC3G inh	PHOSPHO1 inh	A3A deaminase
COc1ccc(NS(=O)(=O)c2ccc(N3CCOCC3)c(NC(=O)c3ccccc3Cl)c2)cc1	0	5	i	-3	-3	5
O=C(Nc1cccs1)Nc1c(F)c(F)c(F)c(F)c1F	53	43*	i	0	-20	3
CC(C)CN(C(=O)COC(=O)c1ccc2c(c1)NC(=O)CS2)C1CCS(=O)(=O)C1 (stereo not given)	4	55*	i	-1	24	-2
Cc1cc(NC(=O)CCSc2ccc(Cl)cc2)no1	7	7	i	-8	62*	1
Cn1c(=O)[nH]c(=O)c2c1nc(Br)n2CCSc1nnnn1-c1ccccc1	10	1	i	-4	-1	1
c1ccc2oc(-c3[nH]ncc3CN(Cc3ccncc3)CC3CCCO3)cc2c1 (stereo not given)	-7	-12	i	-8	60*	1
Cc1cccc(CSc2nnc(-c3ccccn3)n2N)c1	0	0	i	-7	63*	-2
CN1C(=O)C(C)(C)c2cc(S(=O)(=O)N3CCCC(C(=O)NCc4ccccc4Cl)C3)ccc21 (stereo not given)	0	-14	i	-6	10	-4
CCOC(=O)c1ccc(CC(=O)c2ccc(O)cc2O)o1	3	-11	i	0	8	4
COc1cccc(/C=N/Nc2nc3ccccc3n3cnnc23)c1	85*	3	+	-3	7	2
C=CCn1c(SCC(=O)c2ccc(CNC(C)=O)o2)nc2scc(C3CC3)c2c1=O	77*	-47	i	2	-12	5
CCCn1c(SCC(=O)NC(=O)NCc2ccco2)n[nH]c1=O	74*	.	+	.	-31	.
CCNC(=S)NNC(=O)c1cccnc1	-4	13	i	1	11	-2
Cc1ccc(N2CCN(C(=O)c3cc(-c4ccc(F)cc4)[nH]c3C)CC2C)cc1 (stereo not given)	?	-14	+	-5	9	-2
COc1ccc(C(CNC(=O)c2ccc(-c3ccccc3)cc2)N(C)C)cc1OC (stereo not given)	3	10	i	-8	6	1
O=S(=O)(c1cccs1)N1CN(Cc2cccs2)c2nc3ccccc3nc21	0	-13	i	-5	-3	-4
CCc1nc(-c2ccc(-c3ccc(OC)cc3)nc2OC)no1	-6	-12	i	-2	2	1
O=c1c2cccc3c(N4CCOCC4)ccc(c32)c2nc3ccccc3n12	122	.	+	.	-29	.
CC(CCc1ccccc1)NC(=O)C(=O)Nc1ccccc1 (stereo not given)	-2	-3	i	-3	2	-1
CC1C(=O)N(Cc2cn(CCC3OCCO3)nn2)CCS(=O)(=O)N1Cc1ccc(-c2ccc(Cl)cc2)cc1 (stereo not given)	.	-13	.	.	.	.
Cc1ccc2nc(C)cc(C(=O)OCC(=O)Nc3cccnc3Cl)c2c1	-12	11	i	1	61*	4
O=C(/C=C/c1ccco1)N1CCN(c2ncccn2)CC1	44	68*	i	2	-6	8
CN(CC(=O)Nc1ccc(F)cc1)C(=O)c1ccc(OCc2cn3ccccc3n2)cc1	.	3	.	-3	.	-3
Oc1cccc(-c2nc3ccccc3s2)c1	-5	0	i	-2	3	-1
CCN(CC)c1ncnc2c1[nH]c1ccccc12	72*	-13	+	-6	1	-3
SMILES	eIF4H inh	PABP1 MLLE inh	PABP FP inh	APOBEC3G inh	PHOSPHO1 inh	A3A deaminase
C=CCN1C(=O)/C(=C2/C(=O)N(CC(=O)O)c3ccccc32)S/C1=N/c1nccs1	105*	.	+	.	23	.
CC(C)CCNC(=O)NC(=O)COC(=O)CNC(=O)C1CCCCC1	3	-8	i	-11	24	1
CCN1CCN(C(=O)C(C)Oc2ccc(S(=O)(=O)N3CCCC3)cc2C(N)=O)CC1 (stereo not given)	.	-3	.	4	.	-3
Cc1cc(=O)n(CC(C)C)c(O)c1C#N	119*	-1	+	-6	20	0
CCOc1cc(CNCc2cccnc2)ccc1OCC(=O)NC(C)(C)C	0	-9	i	-8	73*	1
Cc1cc(C)cc(Nc2ccc(C(=O)O)cc2N)c1	54*	13	+	-2	-16	1
